# This is a sample that favours compounds with a hit; in the whole collection about 12% have one here.
# G9a inh – qHTS Assay for Inhibitors of Histone Lysine Methyltransferase G9a; Potency, µM (series often up to 102 µM), usual class: inhibitors; Histone-lysine N-methyltransferase EHMT2 (Homo sapiens), Q96KQ7; G9a H3K9 monomethylation, AlphaScreen, 2 h; hit rate 8.8% among 350,000; AID 504332, 2011; note: nearly all actives have a fitted effect of over 75% in size
#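 Enzyme 20 nM + cpd, 15 min RT; add b-H3K9 pep 500 nM / SAM 20 uM; 2 h RT; anti-H3K9me1 Ab 0.5 ug/mL + SA donor / anti-rabbit acceptor beads 20 ug/mL each, 10 min; AlphaScreen read.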
# BAZ2B block – qHTS Assay for Inhibitors of BAZ2B | Bromodomain adjacent to zinc finger domain protein 2B (Homo sapiens), Q9UIF8 | AlphaScreen BAZ2B-H3K14Ac peptide displacement | Potency, µM (highest dose often 114 µM), hits mostly inhibitors | hit rate 4.4% among 360,000; note: nearly all actives have a fitted effect of over 60% in size
#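 AlphaScreen displacement: compounds (up to 110uM) incubated 30 min at room temperature with a preformed 50 nM BAZ2B/50 nM biotinylated H3K14Ac peptide complex in PBS pH 7.4 with Tween-20. Donor and acceptor beads at 10 ug/mL final added, 20 min light-protected before reading.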
# JMJD2A Tudor – qHTS Assay for Inhibitors of JMJD2A-Tudor Domain; Lysine-specific demethylase 4A (Homo sapiens), O75164; AlphaScreen JMJD2A-Tudor / H3K4me3 peptide binding; Potency, µM (series often up to 114 µM), hits mostly inhibitors; hit rate 4.4% among 390,000; note: nearly all actives have a fitted effect of over 50% in size
# Sfp inh – qHTS Assay for Inhibitors of Bacillus subtilis Sfp phosphopantetheinyl transferase (PPTase) | 4'-phosphopantetheinyl transferase ffp (Bacillus subtilis), Q9F4F7 | Biochemical Sfp PPTase activity, qHTS | Potency, µM, actives largely listed as inhibitors | hit rate 3.5% among 310,000;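 note: the enzyme is Sfp with the accession as filed and its product quenches rhodamine fluorescence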
#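 After 15 min at room temperature with compound, 15 nM Sfp received 5 uM rhodamine-CoA plus 12.5 uM BHQ-2-ybbR (50 mM Hepes pH 7.6, 10 mM MgCl2). Rate came from the fluorescence difference over 30 min, ex 525/em 598 nm.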
# HP1b chromo inh – HTS for Inhibitors of HP1-beta Chromodomain Interactions with Methylated Histone Tails; Chromobox protein homolog 1 (Homo sapiens), P83916; AlphaScreen HP1-beta / biotin-H3K9me3 peptide binding; Potency, µM (titrated, usually from 114 µM), most hits filed as inhibitors; hit rate 0.56% among 390,000; note: nearly all actives have a fitted effect of over 70% in size
#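 HP1-beta protein (50 nM final) preincubated 30 min at room temperature with biotinylated H3(1-18)K9me3 peptide (50 nM) in PBS pH 7.4, 0.01% Tween-20, then compound added for 30 min. AlphaScreen streptavidin donor/nickel chelate acceptor beads (10 ug/mL final), 30 min dark, luminescence read.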
# L3MBTL1 inh – qHTS Assay for the Inhibitors of L3MBTL1. Lethal(3)malignant brain tumor-like protein 1 (Homo sapiens), Q9Y468. AlphaScreen L3MBTL1–H3K9me1 peptide binding. Potency, µM (top dose mostly 57.1 µM), usual class: inhibitors. hit rate 0.66% among 230,000. AID 485360, 2010; note: nearly all actives have a fitted effect of over 60% in size
#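 AlphaScreen assay: L3MBTL1 (50 nM final) was preincubated 30 min at room temperature with biotinylated H3(1-15)K9me1 peptide (75 nM final), then 30 min with library compounds; streptavidin donor and nickel chelate acceptor beads (10 ug/mL final) added, 30 min dark.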
# A number is an active result; 0 = inactive; ? = inconclusive; - = no result given; [ ] = another dose, or the depositor's remark. Calls come from the whole dose curve; as a rule, active = well fitted curve in the direction sought with a large enough effect; inconclusive = small, poorly fitted or top-dose-only effect, or another doubt; inactive = no such curve, though single readings can be large; an effect the other way counts as inactive or inconclusive.
SMILES,G9a inh,BAZ2B block,JMJD2A Tudor,Sfp inh,HP1b chromo inh,L3MBTL1 inh
Clc1cccc(N2CCN(CCCN3CCN(c4ccccc4)CC3)CC2)c1,-,-,?,-,0,-
Cc1ccc(S(=O)(=O)c2nc(S(C)(=O)=O)sc2N2CCCCCC2)cc1,-,0,?,0,0,-
C/C(=N\Nc1ccc(C(=O)O)cc1)c1ccc(Cl)s1,?,?,?,10µM,0,-
CCn1c2ccccc2c2cc(CN3CCN(S(C)(=O)=O)CC3)ccc21,0,?,?,0,?,0
CS(=O)(=O)N(CC(=O)NCc1ccccn1)Cc1ccc(Cl)cc1,?,?,11µM,0,0,0
O=C(c1ccc(Cl)cc1)c1cn(Cc2ccccc2)c2cc3c(cc2c1=O)OCCO3,0,0,0,-,0,-
Cc1ccc(-c2onc(C)c2C)cc1S(=O)(=O)NCc1ccc(N(C)C)cc1,11µM,35µM,40µM,-,?,-
CN(C)CCCNC(=O)c1cc(C(=O)c2ccccc2)c[nH]1,0[2.33 µM],0,0,0,0,-
COc1ccccc1CC(=O)N1CCN(c2ccccc2F)CC1,0,0,0,0,0,0
O=C(CNCc1ccc(Cl)cc1)Nc1ccc(C(=O)N2CCCCC2)cc1,7.1µM,56µM,1.1µM,?,45µM,-
CCOC(=O)c1sc(=S)n(-c2ccc3c(c2)OCO3)c1N,0[0.501 µM],?,?,28µM,?,0
O=C(NCc1ccc2c(c1)OCO2)C(C(=O)c1ccccc1)n1cc(Cl)ccc1=O (stereo unspecified),50.1µM,0,0,0,0,0
O=C(O)CSC1=NS(=O)(=O)c2ccccc21,-,-,18µM,-,?,-
CCn1c(=O)c(C(=O)NCc2cccnc2)c(O)c2ccccc21,0,0,40µM,0,0,0
CC(=O)Nc1cc(=O)c2cccnc2[nH]1,-,-,50µM,-,0,-
O=C(c1cnn(C(=O)c2ccco2)c1)c1cc(Cl)cc(Cl)c1O,-,-,0,-,0,0
Cc1c2oc3c(C)ccc(C(=O)NC4C(=O)NC(C(C)C)C(=O)N5CCCC5C(=O)N(C)CC(=O)N(C)C(C(C)C)C(=O)OC4C)c3nc-2c(C(=O)NC2C(=O)NC(C(C)C)C(=O)N3CCCC3C(=O)N(C)CC(=O)N(C)C(C(C)C)C(=O)OC2C)c(N)c1=O (stereo unspecified),?,-,-,0,-,-
COc1cc(N2C(=O)C=CC2=O)c(OC)cc1Cl,2.5µM,0,10µM,3.5µM,10µM,0
CC(=O)c1c[nH]c(C(=O)NCc2cccc(C(F)(F)F)c2)c1,0,0,0,0,0,-
Cc1nnc(NC(=O)c2oc3ccccc3c2C)s1,0,0,0,0,0,-
Cc1ccc(C(=O)Nc2cccc(C(=O)O)c2)cc1S(=O)(=O)N1CCCC1,0,0,0,-,0,-
COC(=O)c1ccc(N2CCCCC2)c(N)c1,-,0,0,0,0,0
O=c1[nH]c2ccccc2nc1Cc1ccc(Cl)cc1,0,0,0,0,0,-
CC(C)c1ccc(S(=O)(=O)/N=C2/C=C(Sc3ncn[nH]3)C(=O)c3ccccc32)cc1,1.6µM,45µM,7.1µM,2µM,18µM,?
CC(=O)c1ccc(N2CCN(c3ccc(C(N)=O)cc3[N+](=O)[O-])CC2)cc1,-,0,0,0,0,0
Fc1ccc(-c2ccnc(=S)[nH]2)cc1,0[12.7 µM],0,0,20µM,0,0
CNS(=O)(=O)c1ccc(Cl)nc1,0,0,0,0,0,0
